PubChem BioAssay (EPA / NIEHS)
“And” between values parts separate entries of the source, which are not always exact repeats. Identical values can stand only once. Where a structure was tested more than once in an assay, its records may differ in their call. The source made the active and inactive calls. Rule for the calls: active = hit-call score of the fitted dose curve at least 0.9, where 1 is the maximum; inactive = score below 0.9.

Assays:
[1] = APR_HepG2_NuclearSize_72hr: Apredica 72-hour HepG2 Assay for Nuclear Size (AID 2282925); details: high-content imaging, actives raise or lower the signal
Summary of the method: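 Read-out: nuclear diameter from Hoechst 33342 images (ArrayScan, 20x, six fields/well), via cell-cycle image analysis. HepG2 were dosed 0.39–200 uM for 72 hr in 0.5% DMSO. Bidirectional fit relative to DMSO.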

[2] = ATG_CRE_CIS: Attagene CIS-FACTORIAL HepG2 Assay for human cAMP Responsive Element (CRE) binding protein 3 (AID 2282926); details: HepG2 CRE cis-reporter, Attagene multiplexed mRNA; actives raise or lower the signal
Summary of the method: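 Liver-derived HepG2, transfected with a CRE-containing reporter panel, exposed 24 h; transcript levels sized and quantified by capillary electrophoresis of labelled amplicons; signal changes either way referenced to vehicle.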

[3] = target: CCAAT/enhancer-binding protein beta (Homo sapiens) (UniProt P17676); test: ATG_C_EBP_CIS: Attagene CIS-FACTORIAL HepG2 Assay for human CCAAT/Enhancer Binding Protein (C/EBP) beta (AID 2282927); details: HepG2 Attagene cis-factorial transcription factor reporter; actives raise or lower the signal
CCAAT/enhancer-binding protein beta (Homo sapiens), sequence (P17676 whole entry, looked up): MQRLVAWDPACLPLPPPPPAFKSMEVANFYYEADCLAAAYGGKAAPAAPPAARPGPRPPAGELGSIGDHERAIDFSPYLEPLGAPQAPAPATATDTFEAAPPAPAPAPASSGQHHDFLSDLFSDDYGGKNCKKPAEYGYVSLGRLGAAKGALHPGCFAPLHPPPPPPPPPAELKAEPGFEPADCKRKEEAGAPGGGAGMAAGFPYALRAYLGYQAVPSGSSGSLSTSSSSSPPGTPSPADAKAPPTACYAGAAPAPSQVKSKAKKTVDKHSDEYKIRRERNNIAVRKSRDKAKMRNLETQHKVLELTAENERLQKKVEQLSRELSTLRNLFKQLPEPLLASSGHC
Summary of the method: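 HepG2, transient MRTU transfection, 24 h treatment. RT-PCR plus CE fluorescence; DMSO negative control, bidirectional fit.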

[4] = ATG_CMV_CIS: Attagene CIS-FACTORIAL HepG2 Assay for human CMV (Internal Marker) (AID 2282928); details: HepG2 CMV promoter reporter, transcription factor profiling; actives raise or lower the signal;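 note: endpoint acts as a background internal control marker rather than a target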
Summary of the method: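 Reporter transcripts from transfected HepG2 cells are isolated after 24 h of chemical dosing, reverse-transcribed and amplified. Fragments labeled with 6-FAM are cut with HpaI and quantified by capillary electrophoresis; DMSO defines baseline.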

[5] = ATG_DR4_LXR_CIS: Attagene CIS-FACTORIAL HepG2 Assay for human Liver X Receptor (LXR), DR4 submotif (AID 2282929); details: HepG2 Attagene DR4 cis-reporter, mRNA transcription; actives raise or lower the signal
Summary of the method: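 HepG2 cells were transiently transfected with multiple cis-regulated reporter units and dosed for 24 hours. The DR4 reporter mRNA was quantified by RT-PCR, 6-FAM labelling and capillary electrophoresis. Bidirectional fits used DMSO as baseline.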

[6] = target: Aryl hydrocarbon receptor (Homo sapiens) (UniProt P35869); test: ATG_Ahr_CIS: Attagene CIS-FACTORIAL HepG2 Assay for human Aryl Hydrocarbon Receptor (Ahr) (AID 2282930); details: HepG2 AhR cis-factorial reporter transcription; actives raise or lower the signal
Aryl hydrocarbon receptor (Homo sapiens), sequence (P35869 whole entry, looked up): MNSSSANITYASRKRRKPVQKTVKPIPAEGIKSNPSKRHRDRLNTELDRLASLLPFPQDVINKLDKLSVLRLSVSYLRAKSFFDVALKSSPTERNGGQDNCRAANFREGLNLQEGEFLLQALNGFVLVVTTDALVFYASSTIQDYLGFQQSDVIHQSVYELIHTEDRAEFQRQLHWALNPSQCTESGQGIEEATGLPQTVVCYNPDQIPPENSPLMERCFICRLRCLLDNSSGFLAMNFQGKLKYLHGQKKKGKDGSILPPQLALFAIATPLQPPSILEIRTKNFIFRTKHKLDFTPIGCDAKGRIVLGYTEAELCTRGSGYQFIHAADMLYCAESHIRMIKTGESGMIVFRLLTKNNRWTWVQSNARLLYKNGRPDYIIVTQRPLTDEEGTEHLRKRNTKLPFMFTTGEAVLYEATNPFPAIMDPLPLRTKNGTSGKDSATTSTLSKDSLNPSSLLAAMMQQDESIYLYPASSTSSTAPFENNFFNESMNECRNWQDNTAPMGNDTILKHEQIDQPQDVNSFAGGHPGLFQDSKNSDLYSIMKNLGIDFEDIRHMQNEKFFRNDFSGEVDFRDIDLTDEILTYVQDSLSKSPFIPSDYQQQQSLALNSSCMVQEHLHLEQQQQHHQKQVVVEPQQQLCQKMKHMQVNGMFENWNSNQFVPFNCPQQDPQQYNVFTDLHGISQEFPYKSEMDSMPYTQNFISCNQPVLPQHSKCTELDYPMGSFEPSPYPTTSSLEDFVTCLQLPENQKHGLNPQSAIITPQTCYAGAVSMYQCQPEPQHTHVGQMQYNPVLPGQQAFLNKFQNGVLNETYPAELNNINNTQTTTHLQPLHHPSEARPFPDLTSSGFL
Summary of the method: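 Endogenous factor activity is tracked through cis-promoter reporter units transfected into HepG2 cells. Transcript levels at 24 h are read by fluorescent RT-PCR and capillary electrophoresis, with activity in either direction scored relative to DMSO.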

[7] = ATG_AP_1_CIS: Attagene CIS-FACTORIAL HepG2 Assay for human Activator Protein 1 (AP-1) (AID 2282931); details: HepG2 Attagene cis-factorial AP-1 reporter mRNA; actives raise or lower the signal
Summary of the method: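 HepG2 cells transiently transfected with cis-element-driven reporter transcription units, dosed for 24 hours. Reporter mRNA measured by RT-PCR, 6-FAM labelling, HpaI digestion and capillary electrophoresis. Bidirectional fitting against DMSO baseline.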

[8] = ATG_AP_2_CIS: Attagene CIS-FACTORIAL HepG2 Assay for human Activator Protein 2 (AP-2) (AID 2282932); details: HepG2 AP-2 cis-reporter, Attagene transcription factor profiling; actives raise or lower the signal
Summary of the method: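 Liver-derived HepG2 line, cis-reporter system measuring endogenous factors; 24 h dosing; reporter mRNA detected by fluorescent RT-PCR and capillary electrophoresis.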

[9] = ATG_BRE_CIS: Attagene CIS-FACTORIAL HepG2 Assay for human Bone Morphogenetic Protein (BMP) Response Element (BRE) (AID 2282933); details: HepG2 BMP response element reporter, Attagene transcription factor profiling; actives raise or lower the signal
Summary of the method: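 Multiplexed cis-reporter assay, HepG2, 24 h exposure. mRNA from reporter units quantified via RT-PCR/CE; DMSO baseline; bidirectional curve fit.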

[10] = target: Retinoic acid receptor alpha (Homo sapiens) (UniProt P10276); test: ATG_DR5_RAR_CIS: Attagene CIS-FACTORIAL HepG2 Assay for human Retinoic Acid Receptor Alpha (RARE), DR5 submotif (AID 2282934); details: HepG2 Attagene cis-factorial RARE DR5 reporter, mRNA; actives raise or lower the signal
Retinoic acid receptor alpha (Homo sapiens), sequence (P10276 whole entry, looked up): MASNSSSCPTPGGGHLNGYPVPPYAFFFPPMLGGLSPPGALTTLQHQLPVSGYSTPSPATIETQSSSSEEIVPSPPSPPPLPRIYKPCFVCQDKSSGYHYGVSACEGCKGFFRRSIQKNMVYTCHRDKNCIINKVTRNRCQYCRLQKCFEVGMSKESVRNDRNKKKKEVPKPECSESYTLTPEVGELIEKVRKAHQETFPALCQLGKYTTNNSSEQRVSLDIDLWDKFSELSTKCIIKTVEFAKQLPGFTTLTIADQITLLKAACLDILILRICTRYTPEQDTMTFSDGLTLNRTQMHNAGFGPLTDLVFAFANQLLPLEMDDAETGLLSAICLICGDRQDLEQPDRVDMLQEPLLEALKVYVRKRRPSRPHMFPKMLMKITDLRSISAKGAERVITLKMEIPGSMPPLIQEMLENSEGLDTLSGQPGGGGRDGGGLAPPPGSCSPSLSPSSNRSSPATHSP
Summary of the method: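 After 24 h of chemical exposure, transiently transfected HepG2 cells were lysed for total RNA; the DR5-regulated reporter transcript was quantified via RT-PCR and capillary electrophoresis, with activity fitted bidirectionally against DMSO.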

SMILES | outcome [1] | AC50 [2] | outcome [3] | outcome [4] | outcome [5] | outcome [6] | outcome [7] | outcome [8] | outcome [9] | outcome [10] | outcome [2] | AC50 [5] | AC50 [6] | AC50 [3] | AC50 [4] | AC50 [7] | AC50 [9] | AC50 [1] | AC50 [8]
C#CCN1C(=O)COc2cc(F)c(N3C(=O)C4=C(CCCC4)C3=O)cc21 | inactive | 22.4 µM (active) | inactive | inactive | inactive | inactive | inactive | inactive | inactive | inactive | – | – | – | – | – | – | – | – | –
COP(=S)(OC)Oc1ccc(SC)c(C)c1 | inactive | – | inactive | inactive | – | – | inactive | inactive | inactive | – | inactive | 29.2 µM (active) | 10.6 µM (active) | – | – | – | – | – | –
ClC1C(Cl)C(Cl)C(Cl)C(Cl)C1Cl (configuration not stated) | inactive | 16 µM (active) | inactive | inactive | inactive | – | inactive | inactive | inactive | – | inactive | 116 µM (active) and 21.7 µM (active) | – | 61.8 µM (active) | 65.5 µM (active) | 47.9 µM (active) | 10.5 µM (active) | – | –
CC1(c2ccc(Oc3ccccc3)cc2)OC(=O)N(Nc2ccccc2)C1=O (configuration not stated) | inactive | 1.3 µM (active) | inactive | inactive | inactive | – | inactive | inactive | – | – | – | – | – | – | – | – | 1.14 µM (active) | – | –
Clc1ccccc1-c1nnc(-c2ccccc2Cl)nn1 | inactive | – | inactive | inactive | inactive | – | inactive | inactive | inactive | – | inactive | – | – | – | – | – | – | – | –
Oc1ccc(Cl)cc1Cc1ccccc1 | inactive | 13.4 µM (active) | inactive | inactive | inactive | – | inactive | inactive | inactive | – | inactive | 11.2 µM (active) and 14.2 µM (active) and 13.4 µM (active) | – | 8.76 µM (active) | 15.2 µM (active) | 12.7 µM (active) | 9.67 µM (active) | 110 µM (active) | 17.6 µM (active)
CCCN(CCOc1c(Cl)cc(Cl)cc1Cl)C(=O)n1ccnc1 | inactive | – | inactive | inactive | inactive | – | inactive | inactive | inactive | – | inactive | – | – | – | 11.1 µM (active) | 14 µM (active) | 15.1 µM (active) | – | –
O=S(=O)(O)C(F)(F)C(F)(F)C(F)(F)C(F)(F)C(F)(F)C(F)(F)C(F)(F)C(F)(F)F | inactive | 142 µM (active) and 53.4 µM (active) | inactive | inactive | inactive | – | inactive | inactive | inactive | – | inactive | – | – | – | 61.4 µM (active) and 191 µM (active) and 89.9 µM (active) | 26.9 µM (active) [middle of 8 runs] | – | 110 µM (active) and 9.67 µM (active) | 140 µM (active) and 26.8 µM (active)
CCOc1nc(NC)nc(NC(=O)NS(=O)(=O)c2ccccc2C(=O)OC)n1 | inactive | – | inactive | inactive | inactive | inactive | inactive | inactive | inactive | – | inactive | – | – | – | – | – | – | – | –
O=C(Nc1ccccc1)Nc1cnns1 | inactive | – | inactive | – | – | inactive | – | inactive | – | – | inactive | 82.7 µM (active) | – | – | 50 µM (active) | 50 µM (active) | 50 µM (active) | – | –
O=C(O)C(F)(F)C(F)(F)C(F)(F)C(F)(F)C(F)(F)C(F)(F)C(F)(F)F | inactive | – | inactive | inactive | inactive | – | inactive | inactive | inactive | – | inactive | 11.5 µM (active) | – | – | – | 150 µM (active) | – | – | –
CCCN(CCC)c1c([N+](=O)[O-])cc(C(F)(F)F)cc1[N+](=O)[O-] | inactive | – | – | – | – | inactive | inactive | inactive | inactive | – | inactive | 24.1 µM (active) | – | 2.59 µM (active) | 82.3 µM (active) | – | – | – | –
CCOC1Oc2ccc(OS(C)(=O)=O)cc2C1(C)C (configuration not stated) | inactive | 24 µM (active) | – | inactive | inactive | – | inactive | inactive | – | – | – | – | – | 14.5 µM (active) | – | – | 61.4 µM (active) | – | –
CC(C)N(C(=O)COc1nnc(C(F)(F)F)s1)c1ccc(F)cc1 | inactive | 31.9 µM (active) | inactive | inactive | inactive | – | – | inactive | – | – | – | – | – | – | – | 50 µM (active) | 34.9 µM (active) | – | –
Cc1[nH]c(=O)n(C(C)(C)C)c(=O)c1Cl | inactive | 30.3 µM (active) | – | inactive | inactive | inactive | inactive | inactive | – | – | – | – | – | 31.3 µM (active) | – | – | 50.5 µM (active) | – | –
CNC(=O)Oc1ccccc1OC(C)C | inactive | – | inactive | inactive | inactive | – | inactive | inactive | inactive | – | inactive | – | – | – | – | – | – | – | –
CC(C)(C)C(O)C(Oc1ccc(Cl)cc1)n1cncn1 (configuration not stated) | inactive | 5.81 µM (active) | inactive | inactive | inactive | inactive | inactive | inactive | inactive | – | inactive | – | – | 7.06 µM (active) | – | 10.4 µM (active) | 7.92 µM (active) | – | –
COC(=O)c1ccccc1S(=O)(=O)NC(=O)Nc1nc(C)nc(OC)n1 | inactive | – | inactive | inactive | inactive | – | inactive | inactive | inactive | – | inactive | – | – | – | – | 63.1 µM (active) | 27.1 µM (active) | – | –
O=C(O)COc1ccc(Cl)cc1Cl | inactive | – | inactive | inactive | inactive | – | inactive | inactive | inactive | – | inactive | – | – | – | – | – | – | – | –
CCc1ccc(C(=O)NN(C(=O)c2cc(C)cc(C)c2)C(C)(C)C)cc1 | inactive | – | inactive | inactive | – | inactive | inactive | inactive | inactive | – | inactive | 50 µM (active) | – | – | – | – | – | – | –
Oc1cc(Cl)ccc1Oc1ccc(Cl)cc1Cl | inactive | 8.07 µM (active) [middle of 4 runs] | inactive | inactive | inactive | – | inactive | inactive | inactive | – | inactive | 17.6 µM (active) [middle of 4 runs] | – | 20.5 µM (active) | 8.95 µM (active) [middle of 5 runs] | 8.94 µM (active) [middle of 5 runs] | 7.15 µM (active) [middle of 6 runs] | 36.8 µM (active) | 20.7 µM (active)
CC(C)OC(=O)Nc1cccc(Cl)c1 | inactive | 15.3 µM (active) | – | – | inactive | inactive | inactive | inactive | inactive | – | – | – | – | 22.5 µM (active) | 34.1 µM (active) | – | – | – | –
O=C1c2ccccc2C(=O)N1SC(Cl)(Cl)Cl | inactive | – | inactive | inactive | inactive | inactive | inactive | inactive | inactive | inactive | inactive | – | – | – | – | – | – | – | –
O=[N+]([O-])c1c(Cl)c(Cl)c(Cl)c(Cl)c1Cl | inactive | 32.2 µM (active) | inactive | inactive | inactive | – | inactive | inactive | inactive | – | – | – | – | – | – | – | – | – | –
